Cycloheximide cs: counter-screen hit for Shiga toxin inhibitors, cycloheximide; max response, %; cell reporter, cycloheximide protein synthesis inhibition counterscreen; hit rate 12% among 300,000; in the data active = max response mostly above about 13%, no sharp cut-off; inactive = mostly below about 14%; note: read at 38.3 µM for the half of the compounds with a filed dose; 0% is about no effect
Pf growth 96h: inhibits malaria parasite growth, 96 h; P. falciparum luciferase reporter growth, 96 h; Potency, µM (doses to about 28.7 µM), for inactives: top-dose activity change, negative = inhibition, actives largely listed as inhibitors; hit rate 6.9% among 320,000; note: potency is the fitted concentration of half-maximal effect; % is set by controls: 0 for no effect and ±100 for the full control effect
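Luminescence readout: decreased luciferase signal marks inhibited growth of reporter-expressing P. falciparum in infected red cells (2% hematocrit, 0.05% parasitemia final), exposed to compound two generations (96 h, 37 C, 5% CO2).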
SARS PLP yeast: inhibitors of SARS-CoV papain-like protease in yeast; S. cerevisiae expressing SARS-CoV PLpro, growth rescue; Potency, µM (titrated, usually from 32.9 µM), inactives show at the top dose activity, positive = growth rescue, hits mostly activators; hit rate 0.19% among 330,000; AID 485353; calls by dose curve; note: potency is the fitted concentration of half-maximal effect; 0% is about no effect; nearly all actives have a fitted effect of over 55% in size
Pf growth 48h: P. falciparum growth inhibition at 48 hours (one generation) | P. falciparum luciferase growth in erythrocytes, 48 h | hit rate 5.9% among 310,000 | Potency, µM (series often up to 28.7 µM), for the others: at the highest dose activity change, negative = inhibition, most hits filed as inhibitors; note: potency is the fitted concentration of half-maximal effect; % is set by controls: 0 for no effect and ±100 for the full control effect
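Firefly luciferase activity from engineered P. falciparum reports growth; inhibitors lower the luminescent signal. Cultures contained 2% hematocrit erythrocytes at 0.1% final parasitemia.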
Shiga toxin inh: inhibitors of Shiga toxin in Vero cells | hit rate 9.2% among 290,000 | AID 2315 | inhibition, % at 38.7 µM | Vero cells, Shiga toxin protein synthesis inhibition reporter; in the data active = inhibition mostly above about 28%, no sharp cut-off; inactive = mostly below about 43%; note: 0% is about no effect
NS1 inh: influenza NS1 inhibition; Potency, µM (doses to about 46.1 µM), for inactives: at the top dose activity, positive = more growth; hit rate 0.4% among 270,000; AID 2326; calls by dose curve; note: potency is the fitted concentration of half-maximal effect; actives are rising curves; nearly all actives have a fitted effect of over 50% in size
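Growth recovery, yeast-based: influenza A NS1 expressed in S. cerevisiae causes slow growth, and suppressors are detected by OD600. The parent strain without NS1 is used as positive control.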
Numbers without * were called inactive; ? = inconclusive; / = not tested or not shown; ! = a repeat was not active. Sampled rows, rich in hits. Any-hit rate of the full collection: about 21%. Unless noted, calls come from the whole dose curve; as a rule, active = well fitted inhibition curve with a large enough effect; inconclusive = small, poorly fitted or top-dose-only effect, or another doubt; inactive = no such curve, though single readings can be large or run the other way.

SMILES	Cycloheximide cs	Pf growth 96h	SARS PLP yeast	Pf growth 48h	Shiga toxin inh	NS1 inh
O=C(c1ccncc1)N1N=C(c2ccc(Cl)cc2)CC1c1ccccc1O (configuration not stated)	44.9*	?	-18.7%	?	116.4*	13.5%
CNC(=O)c1ccc(OC2CSC2)cc1	13.9	30.6%	/	8.6%	-2.1	7.3%
O=C(Nc1ccsc1C(=O)O)c1cccc(C(F)(F)F)c1	61.1*	21.2%	1.7%	/	76.9*	-4.2%
O=c1[nH]nc(SCc2cc(Cl)ccc2Cl)c(=O)[nH]1	-2.1	20.3%	-0.7%	10.2%	-4.0	-4.1%
COc1ccc(NS(=O)(=O)c2ccc(-c3n[nH]c(=S)n3Cc3ccccc3)cc2)cc1	-0.3	3.6%	-1.7%	?	7.0	11.5%
COc1ccc(N(C)S(=O)(=O)c2c(C)[nH]c(=O)[nH]c2=O)cc1	-7.0	?	0.3%	27.2%	-19.4	-0.3%
COc1ccccc1NC(=O)c1ccc(-c2ccc(Br)cc2)o1	9.9	3.0%	-10.5%	/	21.2	-20.1%
CC(OC(=O)c1ccco1)C(=O)Nc1ccc(C(F)(F)F)cc1 (configuration not stated)	/	-29.7%	-10.2%	-1.1%	/	/
COc1ccccc1NS(=O)(=O)c1cc(NC(=S)NCCN2CCOCC2)ccc1N1CCOCC1	-1.9	14.7µM*	5.2%	?	-15.3	13.7%
Nc1nnc(SCc2ccc(F)cc2Cl)s1	30.7*	/	-14.4%	26.1%	46.7*	-71.6%
COc1ccccc1NC(=O)CNC(=O)c1ccc(Br)o1	-0.7	0.0294µM*	0.6%	24.8%	-5.6	-12.8%
C=CCNC(=S)N1CCN(Cc2ccccc2)CC1	-0.9	32.4%	0.1%	17.3%	-8.5	4.7%
Cc1ccccc1-c1cnn(-c2cccc([N+](=O)[O-])c2)c1N	25.7*	21.8%	-0.8%	33.4%	38.8	-7.3%
CC(C)c1ccc(/C=N\NC(=O)c2ccc(Cn3cccn3)o2)cc1	53.6*	-24.3%	23.3%	1.4%	71.4*	-2.0%
COc1ccc(N2CCN(c3oc(COc4ccccc4)nc3C#N)CC2)cc1	11.3	55.2%	0.4%	13.1µM*	34.1	5.8%
CCOc1ccc(NC(=O)CSc2nc3ccccc3c(=O)n2CCCC(=O)NCC2CCCO2)cc1 (configuration not stated)	-2.6	-18.6%	0.7%	-7.9%	-3.4	-4.8%
COC(=O)[C@H]1[C@H]2C[C@H]3c4[nH]c5ccccc5c4CCN3C[C@H]2CC[C@@H]1O	0.4	1.51µM*!	-7.6%	-4.5%	-5.8	-3.1%
Cc1cc(=O)oc2c(C)c(OCC(=O)N3CCN(c4cccc(Cl)c4)CC3)ccc12	-4.3	-10.6%	-4.4%	-9.3%	-14.3	9.0%
O=c1[nH]c(=O)n(Cc2ccco2)c(O)c1C=NCc1ccco1	-1.6	25.5%	-0.1%	?	-3.2	15.0%
COc1cc2nc(N(C)C)nc(N)c2cc1OC	7.3	8.3%	3.0%	?	31.3	0.5%
Cc1ccnc(SCc2ccc(C(=O)O)cc2)n1	-2.3	-4.7%	-0.5%	19.4%	-8.9	-24.9%
O=C(CCN1C(=O)/C(=C/c2ccccc2)SC1=S)NCCc1ccc(O)cc1	-8.4	11.7µM*	-2.8%	-1.5%	-6.1	0.6%
O=[N+]([O-])c1ccc(-n2nnnc2CN2CCOCC2)cc1	-3.3	6.57µM*	1.8%	3.1%	-7.9	4.5%
Cn1c(=O)oc2cc(S(=O)(=O)CCC(=O)N3CCN(c4ccccc4F)CC3)ccc21	-2.5	?	-1.0%	-18.1%	-8.5	-1.9%
CC1(C)CC(=O)C([N+](=O)[O-])=C(NCCCO)C1	-0.8	11.7µM*	?	12.0%	10.9	-6.0%
SMILES	Cycloheximide cs	Pf growth 96h	SARS PLP yeast	Pf growth 48h	Shiga toxin inh	NS1 inh
COc1cnn(-c2ccccc2)c(=O)c1SCc1ccc(Cl)cc1Cl	-5.3	?	-1.2%	?	-4.7	-14.6%
COCCN1C(=O)c2ccccc2C(C(=O)NCCCN2CCCC2)C1c1c[nH]c2ccccc12 (configuration not stated)	-4.5	-13.6%	5.6%	13.1µM*	-1.4	-10.8%
Cc1nnc(SCc2ccc(F)cc2Cl)s1	41.4*	151.6%	-0.6%	94.7%	68.5*	-11.9%
Cc1ccc(-n2c(-c3ccccc3)n[nH]c2=S)c(C)c1	-2.3	13.1µM*	5.1%	-12.9%	-1.9	24.1%
Cc1ccc(-n2c(-c3ccccc3)n[nH]c2=S)cc1	-2.1	-19.2%	-5.6%	26.7%	-10.7	-4.2%
CC(OC(=O)c1ccc(OCC2CCCO2)cc1)C(=O)N(C)Cc1ccccc1 (configuration not stated)	/	4.65µM*	-3.7%	3.29µM*	/	/
Cc1ccc(C(C)C)c(OCC(=O)N/N=C2\CC(=O)CC(C)(C)C2)c1	-3.0	1.0%	5.9%	?	-14.8	12.0%
CN(C)c1cc[n+](CC(=O)c2ccc(Br)cc2)cc1	-1.1	?	0.3%	?	31.1	/
Fc1ccccc1Oc1nc(-c2ccncc2)nc2ccccc12	-2.5	3.29µM*	0.8%	?	2.6	-1.4%
Cc1ccccc1OC1CCN(C(=O)c2cc(COc3ccccc3)on2)CC1	15.1	?	-6.8%	-1.1%	11.7	-27.3%
Cc1noc(C)c1COc1ccc(C(=O)OCC(=O)Nc2ccc(S(N)(=O)=O)cc2)cc1	/	1.7%	-13.5%	-1.3%	/	/
CC(C)C(=O)Nc1ccc(N2CCCC2)cc1	7.2	4.15µM*	5.5%	/	-8.5	14.1%
CC(=O)c1cccc(NC(=O)C2CC(=O)N(c3cccc(C)c3C)C2)c1 (configuration not stated)	2.1	20.6%	14.4%	1.47µM*	23.6	-6.7%
CCOc1ccc(CCNC(=O)CCCn2c(=O)c3cccn3c3cccnc32)cc1OCC	-4.7	-17.9%	3.2%	?	-1.2	-0.1%
COc1ccc([N+](=O)[O-])cc1NC(=O)C(C)NNC(=O)c1cccc([N+](=O)[O-])c1 (configuration not stated)	/	/	-2.8%	/	/	/
COc1ccc(-c2[nH]ncc2CN2CCSCC2)c(OC)c1	-2.5	11.7µM*	-0.5%	-0.9%	-15.2	4.2%
Cc1ccsc1/C=N/n1cnnc1	-2.4	45.8%	-0.9%	32.4%	-14.9	-1.2%
CC(C)(C)c1c(Cl)c(O)c(-c2ccccc2)c(=O)n1-c1ccccc1	-1.3	22.8%	0.7%	?	-4.3	8.6%
COc1ccccc1NC(=O)c1ccc2c(c1)OCO2	49.8*	?	-5.9%	97.5%	81.7*	-3.6%

Assay outcomes (PubChem BioAssay)
